# Screening data from PubChem BioAssay.
# AID504770 = growth inhibition of E. coli YBA685, primary screen, V. cholerae RctB inhibitors | E. coli YBA685 rctB-dependent plasmid, OD600 growth, 3 h; hits give low values | z-score (test concentration not listed) | actives 0.27% (n = 130,000) | AID 504770, 2011; in the data active means z-score below about -2, passing the limit was not always enough
# Ba CapD inh = Bacillus anthracis CapD inhibitors, primary screen, biochemical, fluorescence intensity; purified CapD enzyme, fluorescence intensity read-out; hits give low values; z-score (test concentration not listed); actives 0.23% (n = 140,000); AID 492967, 2010; in the data active means z-score mostly below about -2.9, no sharp cut-off; inactive means mostly above about -1.9
# * = called active by the depositor; · = no result shown; ! = not active in a repeat. Only some compounds are listed: those with a hit (about 0.36% of all), similar ones and a draw of the others.
SMILES,AID504770,Ba CapD inh
O=C(O)c1cc(Cl)c(Cl)cc1C(=O)O,-0.5,-0.3
CCc1ccc(NS(=O)(=O)c2ccc3[nH]cc(C(=O)N(CC)CC)c(=O)c3c2)cc1,2.2,-0.21
CCn1c(=N)c(C(N)=O)cc2c(=O)n3ccccc3nc21,2.6,·
COC(=O)c1ccccc1-n1cnc2ccccc2c1=O,0.4,2.8
O=C1c2cccc3cccc(c23)C(=O)N1c1ccc2c(c1)OCO2,1.7,0.46
CC1(C)C(=O)N(c2cccc(Cl)c2)C(=O)C1(C)C,-1.1,0.47
N#Cc1cc(Cl)ccc1Nc1ncnc(N)n1,-2.4*,90
Cc1ccc2[nH]c(=O)c3cc(C(=O)N(CC(C)C)CC(C)C)sc3c2c1,-0.25,0.41
O[N+]1=CC=CCC1=S.On1ccccc1=S.[Zn],-4*,0.79
CC(C)N1CSC(=S)N(C(C)C)C1,-4*,0.11
COc1cc(/C=C2/SC(=S)N(CC(=O)O)C2=O)ccc1Oc1ccc([N+](=O)[O-])cc1[N+](=O)[O-],·,-2.6
CC(C)(C)C1=CC(C(C#N)C#N)c2ccccc2O1 (stereo not given),-2.1*,-0.44
CC(=O)Nc1nonc1N1CCCC1=O,0,0.08
CC1(C)CC(NC(=O)NC2CCCCC2)CC(C)(C)N1,1.4,-0.4
CCc1nc(C)ccc1OCC(N)=O,0.65,0.37
COc1ccc(/C=C2\Oc3ccc4c(C)cc(=O)oc4c3C2=O)cc1,·,0.01
O=S(=O)(NC1CCCc2ccccc21)c1cccs1 (stereo not given),-1.1,-1.7*
CN(C)CCN(C(=O)c1ccco1)c1nc2cc3c(cc2s1)OCO3,0.15,-2.6
COc1cc(Br)c(CN2CCCC(COC(=O)NNC(=O)c3scc(C)c3-n3cccc3)C2)cc1OC (stereo not given),·,-1.1
CCOc1cccc(/C=N/NC(=O)/C=C/c2ccc3c(c2)OCO3)c1O,·,3.4
N#CSCC(=O)c1cccs1,-3.7*,-0.045
CCSc1nc2ccccc2s1,1.2,0.8
NC(=S)Nc1ccc(Cl)c(Cl)c1,·,-0.03
CCc1nc(C)ccc1OCC(=O)O,0.5,-5*
Cc1cc(/C=C2\C(=O)NC(=S)N(c3ccccc3F)C2=O)c(C)n1-c1cc(C(=O)O)cc(C(=O)O)c1,·,-9.1*
SMILES,AID504770,Ba CapD inh
O=C(O)c1ccc(Nc2nccc(Nc3ccccc3C(=O)O)n2)cc1,1.7,13
Cc1cc(C)c(OCC(O)CNC2CC(C)(C)NC(C)(C)C2)c(C)c1 (stereo not given),-0.7,-0.54
CSC(N)=Nc1ccc(Cl)cc1,-2.5*!,-0.14
Cc1cc(C)c2c(-c3ccccc3)[nH]nc2n1,-0.85,3.7
COC(=O)c1cc(-c2ccccc2C(F)(F)F)no1,-0.3,0.11
Oc1c(C(c2ccccn2)N2CCN(c3ccc(F)cc3)CC2)cc(Cl)c2cccnc12 (stereo not given),0.6,·
S=C(N/N=C\c1ccco1)Nc1ccccc1,1.4,-3.3
O=C1/C(=C/c2ccc([N+](=O)[O-])cc2)C=C(c2ccccc2)N1c1ccc(Nc2ccccc2)cc1,·,-1.4
COc1ccc(Cl)cc1CN1CCCCC1,-1.4,-0.095
O=C1N2CN(C3CCCCC3)CN3C(=O)N4CN(C5CCCCC5)CN1C4C23 (stereo not given),·,-0.085
Cn1ncc(Br)c1N1C(=O)C=CC1=O,-3*,-0.25
O=C(CSc1n[nH]c(-c2ccncc2)n1)c1ccc(Cl)cc1,·,-0.52
O=C1C=CC(=O)N1c1ccccc1C(F)(F)F,-2.5*,-1.3
COc1ccc(NC(=O)NNC(=O)C2CC(c3cccnc3)=NO2)cc1 (stereo not given),·,0.76
Cn1c(=O)c(=O)n(C)c2cc(S(=O)(=O)CCC(=O)NCc3ccccc3)ccc21,1.6,5.3
O=C(O)c1cccc(S(=O)(=O)N2CCCCC2)c1,-0.6,0.045
CN(C)/C=C/C=C1\CCc2ccccc2C1=O,-0.9,-0.79
Nc1cccc(Cl)c1F,0.85,·
COc1ccc(NC(=O)CSc2nc3n[nH]c(C)c3c(=N)n2-c2cc(Cl)ccc2C)c(OC)c1,·,0.18
CCN1C(=O)/C(=C\c2ccc(OC)cc2)C(C(=O)OC)=C1C,-0.4,-4.9*
CC(C)(C)n1nnnc1C(c1ccc2ncccc2c1)N1CCc2ccccc21 (stereo not given),-1.1,·
N#C/C(=N\Nc1cc(C(F)(F)F)cc(C(F)(F)F)c1)C(=O)c1ccco1,·,-2.6
CC(C)Cn1c(O)c(N=NC(=S)NC(C)C)c2ccccc21,0.55,·
O=C(NN1S(=O)(=O)c2ccccc2S1(=O)=O)c1nc[nH]c1C(=O)Nc1ccccc1,·,-0.78
COc1ccc(S(=O)(=O)N(C(C)=O)c2ccc3oc(=O)sc3c2)cc1,-0.65,-3.3
SMILES,AID504770,Ba CapD inh
CCn1cc(C(=O)O)c(=O)c2cc(F)c(N3CCNC(C)C3)c(F)c21 (stereo not given),-3.6*,0.47
Cc1cc(Cl)c(S(=O)(=O)Nc2ccccc2)cc1OCC(=O)Nc1nncs1,-0.55,0.47
COC(=O)C1=CN(N(C(C)=O)C(C)=O)C(=O)CC1,-0.95,-9.2*
CN1/C(=C\C=Nc2ccc(C(=O)O)cc2)C(C)(C)c2ccccc21,0.6,-3.2*
Cc1nc(C(=O)N/N=C/c2cn(C)c3ccccc23)cs1,·,23
O=[n+]1c2c(n([O-])c3ccccc31)CCC2,-3.3*,-1.2
COc1ccc(N(C(C)=O)S(=O)(=O)c2ccc(F)cc2)cc1,-0.6,-7.3*
O=C(CN1CCc2ccccc21)NC(=O)Nc1ccc2c(c1)OCCO2,-0.6,·
Cc1ccc(S(=O)(=O)C(C#N)=C2SCCS2)cc1,-0.25,-0.18
COC(=O)c1ccccc1N1C(=N)SCC1=O,-0.6,·
COc1ccc(/C=C/C(=O)N2CCCCC2)cc1OC,0,·
CN(C)/C=C/C=C1\CC/C(=C\C=C\N(C)C)C1=O,0.95,-7.3*
Cc1cc2ncc(-c3ccccc3)nc2cc1C,-0.9,2
Cc1cnc(NC(=O)c2cccc3ccccc23)s1,-0.5,·
Cc1ccccc1Nc1cc2ccccc2c(=O)[nH]1,-4*,15
O=C(Sc1cccc2cccnc12)c1ccccc1,-0.55,0.07
Cn1c(N)c(C#N)c2c(c1=S)CCCC2,-2.8*,·
CCOC(=O)NCc1n[nH]c(=O)c2ccccc12,-0.6,·
C1=CSC(=C2SC=CS2)S1,-3.6*,·
C=CCN(CC=C)C(=O)C[n+]1cccc(C(N)=O)c1,0.2,0.17
CC1(C)OC(CO)C(CO)O1 (stereo not given),-0.25,0.14
Cn1cc(Br)c(N2C(=O)C=CC2=O)n1,-4.2*,0.64
CCc1ccccc1N(C)S(=O)(=O)c1c(C)noc1/C=C/N1CCOCC1,-0.5,-3.4
Nc1nc2ccccc2n1Cc1ccc(Cl)cc1,-1.4,0.005
CC(C)c1ccc(-c2nnn(Cc3cc(=O)n4ccsc4n3)n2)cc1,-2.2*,·
CCC1CCCCN1C(=O)CSc1nnc(-c2ccc(Cl)cc2)o1 (stereo not given),0.05,-4.8*
Cc1ccc2cccc(I)c2n1,-2.5*,0.08
Cn1c(=O)n(C)c2cc(S(=O)(=O)N(Cc3ccccc3)C(=O)c3ccncc3)ccc21,-0.95,-7.6*
NC(=O)C(c1ccccc1)c1ncc(C(F)(F)F)cc1Cl (stereo not given),-2.7*,-0.04
Cc1nonc1NC(=O)Nc1cccnc1,-2*,0.72
